# Nrf2 block: Nrf2 qHTS screen for inhibitors | A549 ARE-Fluc reporter, luciferase luminescence, 18-24 h | Potency, µM (highest dose often 46 µM), inactives show at the highest dose activity change, negative = inhibition, most hits filed as inhibitors | 360,000 compounds, 2.1% hits | AID 504444, 2011; further: potency means the concentration at half of the fitted maximal effect; on the % scale 0 is the no-effect control and ±100 the full control effect; nearly all actives have a fitted effect of over 60% in size
#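 A549 ARE_Fluc cells, 5000/well, 5% FBS OPTI-MEM; compounds in dose-response, 18-24 h at 37 °C/5% CO2; CellTiter-Fluor viability read (Ex 405/Em 525), then BugLite luciferase luminescence = Nrf2 activity.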
# BRCA1 expr act: qHTS Assay to Identify Small Molecule Activators of BRCA1 Expression | MCF7-BRCA1-FFLuc reporter, luminescence, 48 h; response scale: scaled: vehicle 0%, 10 µM genistein 100% | Potency, µM (doses to about 46.1 µM), for the others: at the highest dose activation, hits mostly activators | 380,000 compounds, 1.1% hits; further: potency means the concentration at half of the fitted maximal effect; nearly all actives have a fitted effect of over 80% in size
#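 Quantitative HTS in MCF7 cells stably reporting BRCA1 expression via firefly luciferase. Compound treatment lasts 48 h at 37 °C in phenol-red free MEM. Activation is expressed relative to genistein at 10 microM and DMSO.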
# A549 tox: Nrf2 qHTS screen for inhibitors: counterscreen for cytotoxicity; Potency, µM (highest dose often 46 µM), without a hit: top-dose activity change, negative = cytotoxicity, hits mostly inhibitors; 390,000 compounds, 0.16% hits; A549 ARE-Fluc cells, CellTiter-Fluor viability, 18-24 h; further: potency means the concentration at half of the fitted maximal effect; on the % scale 0 is the no-effect control and ±100 the full control effect
#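 A549 ARE_Fluc cells in 5% FBS OPTI-MEM were exposed to compounds in concentration-response for 18-24 h at 37 deg C. Viability was read by CellTiter-Fluor fluorescence (Ex 405/Em 525) after 30 min, before the luciferase read.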
# p53 reactivator: qHTS assay for re-activators of p53 using a Luc reporter; H1299 p53-A138V BP100-luciferase reporter, luminescence, 24 h; Potency, µM (highest dose often 92.2 µM), without a hit: top-dose activity change, positive = activation, usual class: activators; 320,000 compounds, 0.063% hits; further: potency means the concentration at half of the fitted maximal effect; % of control where 0% means no effect; nearly all actives have a fitted effect of over 45% in size
#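 p53-null H1299 cells stably carrying temperature-sensitive p53-A138V and a BP100-luciferase reporter were pinned with compounds (4-point, 1:5 series) and held 24 hrs at 37 deg C. Luminescence was read 10 min after detection reagent.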
# Nrf2 ARE act: qHTS of Nrf2 Activators. AREc32 ARE-luciferase reporter (MCF7-derived line), luminescence, 24 h. Potency, µM (titrated, usually from 46.1 µM), for inactives: top-dose activation, actives largely listed as activators. 410,000 compounds, 0.31% hits. AID 624171, 2012; further: potency means the concentration at half of the fitted maximal effect; % of control where 0% means no effect; nearly all actives have a fitted effect of over 65% in size
#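 Reporter line AREc32 (ARE-Fluc), seeded overnight in OPTI-MEM with 5% FBS; compound pin-transferred, 24 hr at 37 deg C, 5% CO2; luminescent read-out.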
# IL-2 act: qHTS of IL-2 Activators; IL-2 activation reporter assay, cell-based qHTS; stimulated with anti-CD3/CD4/CD28 beads; in transgenic mouse T cells; 360,000 compounds, 0.065% hits; activation, % (series mostly up to about 46 µM); in the data active means activation above about 50%; inconclusive means mostly about 30% to 49%; further: 0% is about no effect
#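 Quantitative HTS in unstimulated transgenic mouse T cells, with memory T cells as non-tolerant control and PMA/ionomycin as tolerance-bypass control. Compound pretreatment lasted 60 minutes before 18 h bead stimulation; EGFP/DsRed fluorescence read.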
# Starred values were filed as active, the others as inactive; ? = inconclusive; . = no result shown; [ ] = another dose, or the depositor's remark. This is a sample that favours compounds with a hit; in the whole collection about 3.2% have one here. Unless noted, the call rests on the fitted dose curve; in most records, active means well fitted curve in the direction sought with a large enough effect; inconclusive means small, poorly fitted or top-dose-only effect, or another doubt; inactive means no such curve, though single readings can be large; an effect the other way counts as inactive or inconclusive.
SMILES,Nrf2 block,BRCA1 expr act,A549 tox,p53 reactivator,Nrf2 ARE act,IL-2 act
O=C(CC1N=C2c3ccccc3N=C(SCC(=O)Nc3ccccc3F)N2C1=O)NCc1ccc2c(c1)OCO2 (stereo unspecified),1%,.,1%,.,5%,.
CC(=O)N1CCN(c2csc3ccc(Br)cc3c2=O)CC1,.,.,-3%,.,-1%,.
CCOc1ccc2c(c1)S/C(=C\c1cccs1)C(=O)N2,?,?,2%,?,?,60*
Cc1ccc(C)c(N(C)C(=O)CCNC(=O)Cn2cnc3ccccc3c2=O)c1,?,.,-3%,.,0%,.
CCOc1ccc(NC(=O)[C@H](Cc2ccccc2)N2Cc3ccccc3C2=O)cc1,8%,9%,0%,.,-1%,.
N#CC1=C(NC=NCc2ccccc2)Oc2ccc3ccccc3c2C1c1ccccc1 (stereo unspecified),18µM*,.,-23%,.,.,.
Cc1ccc(OCCN2CCN(C(=O)CCC(=O)Nc3nnc(CC(C)C)s3)CC2)cc1,10µM*,-35%,-11%,11%,2%,-1
C=CCn1cccc(C(=O)Nc2ccc(C)c(Cl)c2)c1=O,?,4.5µM*,5%,?,7%,0
COCCSc1nnc(NC(=O)C(C)(C)C)s1,?,5.6µM*,0%,4%,-1%,1
O=C(CCc1ccccc1)NCCC1=CCCCC1,13%,11µM*,1%,?,7%,2
COc1ccc(C2=NN(C(=O)CSc3ncccn3)C(c3cccc(OC)c3OC)C2)cc1 (stereo unspecified),-20%,-9%,-10%,0%,-1%,-4
O=C(Nc1ccc(NC(=O)c2sc3ccccc3c2Cl)cc1Cl)c1ccco1,?,7.9µM*,-7%,-3%,4%,-4
COC(=O)NNC(=O)c1ccc(Cl)cc1Cl,7%,3%,-11%,13%,0%,0
Cc1cc(C)nc(NC(=NCCc2c[nH]c3ccc(Cl)cc23)NC(=O)c2ccccc2C)n1,-25%,10%,-7%,.,0%,.
CCC(C)Nc1nc(N)c([N+](=O)[O-])c(N2CCCCCC2)n1 (stereo unspecified),?,-30%,7%,2%,0%,-5
CSc1ccc(/C=C/C(=O)NC(=O)c2ccccc2O)cc1,20%,13µM*,0%,6%,15%,0
Cc1oc(-c2cccc(Br)c2)nc1Cn1c(SCc2cccc(F)c2)nc2cccnc21,13µM*,.,-25%,.,0%,.
Oc1ccccc1-c1nc(/C=C/c2ccccc2)nn1-c1ccccc1,-12%,33%,0%,7%,8%,1
O=C(NC(=S)Nc1ncc(Br)cc1Br)c1cncc(Br)c1,?,-50%,-3%,.,2%,-3
CCCc1cc(-c2n[nH]c(C(=O)OCC)c2-c2cscn2)c(O)cc1O,29µM*,-50%,-12%,-14%,-1%,-2
Cc1ccc(-n2cnc3cc(C(=O)NC4CCCCCC4)ccc32)cc1Cl,.,.,5%,.,2%,.
O=C(N/N=C/C(Br)=C\c1ccccc1)c1ccco1,?,68%,0%,?,?,-3
CCOC(=O)N1CCC(NC(=O)c2ccc3c(c2)N(Cc2ccc(F)cc2)CCS3)CC1,26µM*,-54%,-13%,-2%,-1%,-2
Cc1nc2ccc(NC(=O)c3cccc(S(=O)(=O)N(C)c4ccccc4)c3)cc2s1,21µM*,-82%,?,-7%,-1%,-4
O=C(Nc1nnc(N2CCCCCC2)s1)Nc1ccccc1C(F)(F)F,29%,.,-10%,.,7%,.
SMILES,Nrf2 block,BRCA1 expr act,A549 tox,p53 reactivator,Nrf2 ARE act,IL-2 act
COc1ccc2cc(CCNC(=O)CC(C)(C)C)c(=O)[nH]c2c1,0%,34%,-1%,19%,0%,-2
C=CCN(C(=O)C1=NN(C2CCS(=O)(=O)C2)C(=O)CC1)c1nc(-c2ccc([N+](=O)[O-])cc2)cs1 (stereo unspecified),?,5µM*,-4%,-3%,8%,0
COc1cccc(CNc2ncnc3ccc(-c4c(C)noc4C)cc23)c1,12µM*,-58%,-1%,-8%,26%,-1
Oc1ccccc1N=Cc1sc2ccccc2c1Cl,9%,-48%,0%,18%,11µM*,-1
COc1ccc(NC(=S)N2CCC(Cc3ccccc3)CC2)cc1OC,?,-16%,2%,16%,0%,-3
c1ccc(-c2cn(-c3ccccc3)c3[n+]2CCCS3)cc1,9.2µM*,-47%,-10%,4%,0%,-1
CCOc1ccc(-c2csc(/C(C#N)=C\c3ccc(O)c([N+](=O)[O-])c3)n2)cc1,?,-69%,16µM*,22%,0%,0
CCn1nc([N+](=O)[O-])c(C(C#N)c2nc3cc(C(F)(F)F)ccc3s2)c(Cl)c1=O (stereo unspecified),8.2µM*,-41%,?,-1%,-3%,-3
Cc1ccc(CNc2ncnc3[nH]ncc23)o1,1%,-41%,6%,.,.,.
O=C(O)CSCC(=O)Nc1ccc(Cl)cc1C(F)(F)F,-1%,-30%,1%,-5%,0%,0
COc1ccccc1CNS(=O)(=O)c1ccc2c(c1)CC(C)N2C(=O)C1CCC1 (stereo unspecified),18µM*,-24%,-14%,0%,3%,-1
O=C(O)c1cc(NN=C2CCN(Cc3ccccc3)CC2)ccc1Cl,?,3.2µM*,2%,19%,2%,-1
CC(C)Oc1ccc(CNC(=O)c2ccc(CN3CC(=O)N4CCCCC4C3=O)cc2)cc1 (stereo unspecified),25%,.,-1%,.,0%,.
O=C(COc1ccccc1C(=O)Nc1ccccc1)NCCCCc1ccccc1,.,0%,.,.,.,.
Cc1ccc(-c2nc(SCC(=O)NCC3CCCO3)c3c(=O)n(C)c(=O)n(C)c3n2)cc1 (stereo unspecified),.,.,2%,.,1%,.
CCOC(=O)N1CCC(NC(=O)c2ccc3c(c2)N=C(C)c2ccccc2S3)CC1,21µM*,-19%,-5%,-2%,2%,-2
COc1ccc2c(C)c(CC(=O)NCc3ccccc3Cl)c(=O)oc2c1OC,-9%,.,1%,.,-1%,.
CCOC(=O)Cn1c(=O)oc2cc(S(=O)(=O)N3CCN(c4cc(C)ccc4C)CC3)ccc21,20%,.,-3%,.,0%,.
CC(=O)Nc1ccn(C2CC3OCC(NC(=O)C(NC(=O)OC(C)(C)C)C(C)OCc4ccccc4)C3O2)c(=O)n1 (stereo unspecified),17%,.,-2%,.,.,.
Cc1cc(C)nc(NC(=O)c2cccs2)n1,13%,13%,-1%,8%,7%,2
COc1ccc(NS(=O)(=O)c2ccc(Oc3ncccn3)cc2)cc1,21µM*,-28%,0%,-10%,0%,0
CCNC(=S)N1CCN(C(c2ccccc2)c2ccccc2)CC1,26µM*,-14%,-12%,-6%,0%,-3
Clc1ccc(-n2ncc3c(NCc4ccccn4)ncnc32)cc1,11%,10µM*,?,12%,2%,2
COc1cccc(CN2CC34CC(c5ccc(C(C)=O)cc5)C(CC3S2(=O)=O)O4)c1 (stereo unspecified),-29%,.,-6%,.,.,.

# High-throughput results as filed in PubChem.
